High-throughput results from PubChem BioAssay.
A selection: hits, their analogues and other compounds. The true share with any hit is near 12%.
Pf growth 48h: inhibits P. falciparum growth in the first generation, 48 h | hit rate 5.9% among 310,000 | P. falciparum luciferase growth in erythrocytes, 48 h | AID 504832 | Potency, µM (titrated, usually from 28.7 µM), hits mostly inhibitors
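Compounds are pin-transferred into medium, infected erythrocytes (2% hematocrit, 0.1% parasitemia final) are added, and plates sit one parasite generation at 37 C in 5% CO2. Detection reagent is then added and luminescence measured.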
Pf growth 96h: P. falciparum growth inhibition at 96 hours; AID 504834; P. falciparum luciferase reporter growth, 96 h; hit rate 6.9% among 320,000; Potency, µM (series often up to 28.7 µM), hits mostly inhibitors
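Plates of compound plus infected erythrocytes (2% hematocrit, 0.05% parasitemia final) incubate 96 hours, 37 C, 5% CO2. Detection reagent added; reduced luminescence from the parasites' luciferase reporter flags inhibition.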
Sm TGR inh: inhibitors of Schistosoma mansoni thioredoxin glutathione reductase. Potency, µM (series often up to 114 µM), usual class: inhibitors. Q962Y6. AID 485364. hit rate 3% among 360,000. purified TGR, DTNB reduction, TNB absorbance 405 nm; note: nearly all actives have a fitted effect of over 60% in size
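Kinetic colorimetric format: TGR-catalysed, NADPH-driven DTNB reduction monitored via TNB absorbance. Enzyme dispensed at 20 nM; compound exposure 15 min at room temperature before reaction start.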
AmpC no deterg: blocks E. coli AmpC beta-lactamase in detergent-free assay; hit rate 0.52% among 330,000; Potency, µM (series often up to 57.1 µM), hits mostly inhibitors; AmpC nitrocefin hydrolysis, absorbance 480 nm, 0.0001% Triton; P00811; note: nearly all actives have a fitted effect of over 20% in size
Target sequence (P00811 whole entry, looked up): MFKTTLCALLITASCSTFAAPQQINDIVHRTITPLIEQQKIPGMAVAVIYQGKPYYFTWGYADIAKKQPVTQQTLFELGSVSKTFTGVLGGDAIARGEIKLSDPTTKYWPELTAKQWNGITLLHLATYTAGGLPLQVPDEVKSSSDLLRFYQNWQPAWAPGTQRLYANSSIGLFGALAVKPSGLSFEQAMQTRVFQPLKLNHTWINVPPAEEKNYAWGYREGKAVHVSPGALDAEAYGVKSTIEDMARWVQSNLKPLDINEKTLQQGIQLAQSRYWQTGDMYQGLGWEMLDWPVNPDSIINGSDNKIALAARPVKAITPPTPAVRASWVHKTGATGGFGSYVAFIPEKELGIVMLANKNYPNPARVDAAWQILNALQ
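AmpC (5.3 nM in the dispensed reagent) in 20 mM phosphate pH 7.0 with 0.01% (detergent screen) or 0.0001% Triton X-100 was preincubated with compounds for 15 min at room temperature. Nitrocefin was then added from an 800 uM solution, and hydrolysis was followed at 480 nm.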
SARS PLpro yeast: blocks SARS-CoV papain-like protease in a yeast assay; S. cerevisiae expressing SARS-CoV PLpro, growth rescue; Potency, µM (top dose mostly 32.9 µM), usual class: activators; hit rate 0.19% among 330,000; AID 485353; calls by dose curve; note: nearly all actives have a fitted effect of over 55% in size
AmpC inh detg: inhibitors of E. coli AmpC beta-lactamase with detergent | P00811 | AmpC hydrolysis of nitrocefin, absorbance 480 nm, 0.01% Triton | Potency, µM (highest dose often 114 µM), actives largely listed as inhibitors | hit rate 0.041% among 370,000; note: nearly all actives have a fitted effect of over 25% in size
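20 mM phosphate pH 7.0 + 0.01% (detergent screen) or 0.0001% Triton X-100; 5.3 nM AmpC reagent; cpd preinc 15 min RT; nitrocefin (800 uM stock) to start; A480 q20 s × 4 min; Activity was normalised to no-enzyme and no-compound control wells.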
Hits are given with their value; [ ] = remark or other dose. Unless noted, calls come from the whole dose curve; as a rule, active = well fitted curve in the direction sought with a large enough effect; inconclusive = small, poorly fitted or top-dose-only effect, or another doubt; inactive = no such curve, though single readings can be large; an effect the other way counts as inactive or inconclusive.

Screening Cc1cc(N/N=C/c2ccccc2Cl)nc(NCc2ccccc2)n1 returned Pf growth 48h 1.5µM, Pf growth 96h inconclusive, Sm TGR inh inactive, AmpC no deterg inactive, SARS PLpro yeast inactive and AmpC inh detg inconclusive.
Screening CC1(C)O[C@H]2C[C@@H]3[C@H]4CCC5=CC(=O)CC[C@@]5(C)[C@]4(F)[C@@H](O)C[C@@]3(C)[C@@]2(C(=O)CCl)O1 returned Pf growth 48h 5.1µM and Pf growth 96h 4.1µM.
Screening Cc1ccc(C(=O)NC(=S)Nc2ccc(-c3ccc(CO)o3)cc2)cc1 returned Pf growth 48h inactive, Pf growth 96h inactive, Sm TGR inh inconclusive, AmpC no deterg 25.1µM, SARS PLpro yeast inactive and AmpC inh detg inactive.
For CCCCNC(=S)N/N=C/c1ccccc1F the results were Pf growth 48h inactive, Pf growth 96h inactive, Sm TGR inh inactive, AmpC no deterg inactive, SARS PLpro yeast 13µM and AmpC inh detg inactive.
`COc1ccc(N(CC(=O)NCc2cccnc2)S(=O)(=O)c2ccccc2[N+](=O)[O-])c(OC)c1` gave Pf growth 48h inactive, Pf growth 96h inactive, Sm TGR inh inactive, AmpC no deterg inactive, SARS PLpro yeast inactive and AmpC inh detg inactive.
Screening Cc1cccc(Nc2ncc(NC(=O)c3cccc(F)c3)c(Nc3cccc(C)c3)n2)c1 returned Sm TGR inh inactive and AmpC inh detg inactive.
`CCOc1ccc2ncc(S(=O)(=O)c3ccccc3)c(N3CCC4(CC3)OCCO4)c2c1` gave Pf growth 48h 13µM, Pf growth 96h 10µM, Sm TGR inh inactive, AmpC no deterg inactive, SARS PLpro yeast inactive and AmpC inh detg inactive.
Screening C=CCN(C(=O)CSC1=NC(=O)CN1C(C)=O)c1nc(C)c(-c2ccccc2)s1 returned Pf growth 48h inactive, Pf growth 96h inactive, Sm TGR inh 4.47µM, AmpC no deterg inactive, SARS PLpro yeast inactive and AmpC inh detg inactive.
`Cc1ccc(C(=O)NCc2ccc3c(c2)CCN3C(=O)c2ccc(C)cc2)cc1` gave Sm TGR inh inactive and AmpC inh detg inactive.
`Cc1ccccc1C(=O)Nc1sc(C)c(C)c1C(=O)c1ccccc1` gave Pf growth 48h inconclusive, Pf growth 96h inconclusive, Sm TGR inh inactive, AmpC no deterg inactive, SARS PLpro yeast inactive and AmpC inh detg inactive.
`CCOC(=O)c1cc(-c2ccccc2)n(CC(=O)NC2CCC(C)CC2)c1C` (configuration not stated) gave Sm TGR inh inactive and AmpC inh detg inactive.
CCN(CC)S(=O)(=O)c1cc(NC(=O)CNc2cccc(S(=O)(=O)N3CCOCC3)c2)ccc1C was read as Pf growth 48h inconclusive, Pf growth 96h inconclusive, Sm TGR inh inactive, AmpC no deterg inactive, SARS PLpro yeast inactive and AmpC inh detg inconclusive.
`C#CCOCCOCCOCCNc1nc(N2CCN(C(=O)[C@H](CCC(=O)O)n3cc(C(N)[C@H](C)CC)nn3)CC2)nc(N2CCN(C(=O)[C@H](Cc3ccc(O)cc3)n3cc(C(N)[C@H](C)CC)nn3)CC2)n1` (some centres not stated) gave Pf growth 48h inactive, Pf growth 96h inactive, Sm TGR inh 50µM, AmpC no deterg inactive, SARS PLpro yeast inactive and AmpC inh detg inactive.
CCOc1ccc(-n2c(=O)c3c4c(sc3n(CC(=O)NCc3ccco3)c2=O)CCC4)cc1 was read as Pf growth 48h inactive, Pf growth 96h inactive, Sm TGR inh inactive, AmpC no deterg inactive, SARS PLpro yeast inactive and AmpC inh detg inactive.
`CCCCCCCCCCCCOCCCN` gave Pf growth 48h inactive and Pf growth 96h inconclusive.
`CCOc1ccccc1CN1C(=O)NC(C)(c2ccccc2)C1=O` (configuration not stated) gave Pf growth 48h inactive, Pf growth 96h 9.28µM, Sm TGR inh inactive, AmpC no deterg inactive, SARS PLpro yeast inactive and AmpC inh detg inactive.
Cc1cccc(OCc2nc(CC(=O)Nc3ccc(C)c(C)c3)cs2)c1 was read as Sm TGR inh inactive and AmpC inh detg inactive.
`CCC(C)N1C(=O)N(c2cccc(Cl)c2)C(C)(O)CC1(C)C` (configuration not stated) gave Pf growth 48h inactive, Pf growth 96h inactive, Sm TGR inh inactive, AmpC no deterg inactive, SARS PLpro yeast inactive and AmpC inh detg inactive.
CCN1CCN(c2cc(C)c3cc(NC(=O)c4ccc5c(c4)OCO5)ccc3n2)CC1 was read as Pf growth 48h 3.3µM, Pf growth 96h inactive, Sm TGR inh inactive, AmpC no deterg inactive, SARS PLpro yeast inactive and AmpC inh detg inactive.
For O=C(C1CCC(Cn2c(=O)c3sccc3n(Cc3ccc(F)cc3)c2=O)CC1)N1CCOCC1 (configuration not stated) the results were Sm TGR inh inactive and AmpC inh detg inactive.
For CCCCCCOC(=O)/C=C/c1c(C)[nH]c(=O)[nH]c1=O the results were Pf growth 48h 9.3µM, Pf growth 96h inactive, Sm TGR inh inactive, AmpC no deterg inconclusive, SARS PLpro yeast inactive and AmpC inh detg inactive.
For Cc1ccccc1NC(=O)c1cnc2ccccn2c1=O the results were Pf growth 48h inactive, Pf growth 96h 6.6µM, Sm TGR inh inactive, AmpC no deterg inactive, SARS PLpro yeast inactive and AmpC inh detg inactive.
`CCOc1ccc(CCNC(=O)COC(=O)c2ccc(OC(C)C)cc2)cc1OCC` gave Pf growth 48h 12µM, Pf growth 96h inconclusive, Sm TGR inh inactive, AmpC no deterg inactive, SARS PLpro yeast inactive and AmpC inh detg inactive.
`Cc1ccccc1COC(=O)c1nn(-c2ccccc2)nc1N` gave Pf growth 48h inactive, Pf growth 96h inconclusive, Sm TGR inh inactive, AmpC no deterg inactive, SARS PLpro yeast inactive and AmpC inh detg inactive.
`O=C(CSc1ccc2c(c1)OCCO2)Nc1ncccc1O` gave Pf growth 48h inactive, Pf growth 96h inactive, Sm TGR inh inconclusive, AmpC no deterg inactive, SARS PLpro yeast inactive and AmpC inh detg inactive.
CCCn1c2ccccc2c2cnn(CC(=O)NCCCN3CCCCC3)c(=O)c21 was read as Pf growth 48h inactive, Pf growth 96h inconclusive, Sm TGR inh inactive, AmpC no deterg inactive, SARS PLpro yeast inactive and AmpC inh detg inactive.
COc1ccc2ccc(O)c(CN3CCN(S(=O)(=O)c4cc([N+](=O)[O-])ccc4C)CC3)c2c1 was read as Pf growth 48h inconclusive, Pf growth 96h inconclusive, Sm TGR inh 1.6µM, AmpC no deterg inactive, SARS PLpro yeast inactive and AmpC inh detg inactive.
Screening Cc1ccc(S(=O)(=O)N(CC(O)CN2CCOCC2)c2cccc([N+](=O)[O-])c2)cc1 (configuration not stated) returned Pf growth 48h inactive, Pf growth 96h inactive, Sm TGR inh inactive, AmpC no deterg inactive, SARS PLpro yeast inactive and AmpC inh detg inactive.
Screening CN1CCN(c2nc(-c3cccs3)cs2)CC1 returned Pf growth 48h inactive, Pf growth 96h inactive, Sm TGR inh inactive, AmpC no deterg inactive, SARS PLpro yeast inactive and AmpC inh detg inactive.
COc1ccc(NC(=S)N(CCCN2CCOCC2)Cc2cn(C)c3ccccc23)cc1OC was read as Pf growth 48h inconclusive, Pf growth 96h 4.1µM, Sm TGR inh inactive, AmpC no deterg inactive, SARS PLpro yeast inactive and AmpC inh detg inconclusive.
